What all share (experiment): NCI-60 one-dose screen, 48 h (100 = growth as untreated, 0 = no growth, -100 = all killed)
One assay has as its system NCI-H23 lung. To be noted: 10 µM unless noted.
The test system of another assay is NCI-H226 lung. To be noted: 10 µM unless noted.
The subject of another assay is NCI-H322M lung. To be noted: 10 µM unless noted.
A further assay relates to HOP-62 NSCLC. To be noted: 10 µM unless noted.
The test system of another assay is NCI-H460 lung. To be noted: 10 µM unless noted.
The subject of another assay is HOP-92 NSCLC. To be noted: 10 µM unless noted.
In another assay the test system is NCI-H522 lung. To be noted: 10 µM unless noted.
The test system of the next assay is A549/ATCC NSCLC. To be noted: 10 µM unless noted.
A further assay concerns 786-0 renal. To be noted: 10 µM unless noted.
The test system of the next assay is COLO 205 colon. To be noted: 10 µM unless noted.
The test system of another assay is DU-145 prostate. To be noted: 10 µM unless noted.
In the next assay the test system is K-562 leukemia. To be noted: 10 µM unless noted.
The next assay has as its system MALME-3M melanoma. To be noted: 10 µM unless noted.
The next assay deals with MDA-MB-231 breast. To be noted: 10 µM unless noted.
The subject of the next assay is RXF 393 renal. To be noted: 10 µM unless noted.
In the next assay the test system is SF-268 CNS. To be noted: 10 µM unless noted.
The next assay has as its system SF-295 CNS. To be noted: 10 µM unless noted.
Another assay deals with SF-539 CNS. To be noted: 10 µM unless noted.
The subject of a further assay is UACC-257 melanoma. To be noted: 10 µM.

The text below walks through data of PubChem BioAssay (NCI).

The panel holds about 83,000 compounds, 20% with a hit somewhere; the sample as a whole holds those more often.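 Results are percent growth after 48 hours of single-concentration exposure. 100 means growth as in untreated cells, lower positive values show inhibition; negative values down to -100 show cell death.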 Active and inactive are the calls of the source. Rule for the calls: active = growth percent below 10; inactive = the rest.

Regarding `CCN(CC)Cc1c(-c2cccc(OC(F)(F)F)c2)[nH]c2ccc(N3CCCC3)cc2c1=O`, the growth was 92.9% (inactive) in the assay with NCI-H23 lung; 96.1% (inactive) in the assay with NCI-H226 lung; 87.3% (inactive) with NCI-H322M lung; 103% (inactive) in the assay on HOP-62 NSCLC; 97.5% (inactive) in the assay on NCI-H460 lung; 86.2% (inactive) with HOP-92 NSCLC. The growth with NCI-H522 lung was 87.5% (inactive); in the assay with A549/ATCC NSCLC it was 99% (inactive); with 786-0 renal, 98.6% (inactive); in the assay on COLO 205 colon, 103% (inactive); in the assay on DU-145 prostate, 99.7% (inactive); in the assay with K-562 leukemia, 87.8% (inactive). Besides, the growth is 86% (inactive) in the assay with MALME-3M melanoma; 87% (inactive) with MDA-MB-231 breast; 74.1% (inactive) with RXF 393 renal; 89.1% (inactive) with SF-268 CNS; 102% (inactive) with SF-295 CNS; 95% (inactive) with SF-539 CNS. Further, the growth with UACC-257 melanoma was 91.3% (inactive).

On to `ClC(Cl)c1nc(-c2cccs2)n2nc(-c3ccccc3)cc2n1`, for which the growth with NCI-H23 lung was 4.85% (active); with NCI-H226 lung, 82.6% (inactive); with NCI-H322M lung, -28.8% (active); in the assay on HOP-62 NSCLC, -6.27% (active); with NCI-H460 lung, -40.1% (active); in the assay on HOP-92 NSCLC, -27.7% (active). Also, the growth is 75.1% (inactive) in the assay on NCI-H522 lung; -16.1% (active) in the assay on A549/ATCC NSCLC; 40.2% (inactive) in the assay with 786-0 renal; -40.7% (active) in the assay with COLO 205 colon; -24.3% (active) with DU-145 prostate; 27.9% (inactive) in the assay with K-562 leukemia. In addition, the growth in the assay on MALME-3M melanoma was 67.7% (inactive); in the assay on MDA-MB-231 breast it was -26.9% (active); in the assay with RXF 393 renal it was -73.2% (active); with SF-268 CNS, 6.38% (active); in the assay with SF-295 CNS, -27.6% (active); with SF-539 CNS, -44% (active). Also, the growth with UACC-257 melanoma is 16.3% (inactive).

`Cc1ccc(NC(=O)c2cccc(CN3CCN(C)CC3)c2)cc1Oc1ccc(-c2[nH]nc3ncnc(N)c23)cc1`: the growth with NCI-H23 lung is 75.6% (inactive); in the assay on NCI-H226 lung, 76.9% (inactive); with NCI-H322M lung it was 83.9% (inactive); in the assay with HOP-62 NSCLC, 80.9% (inactive); in the assay on NCI-H460 lung, 72.8% (inactive); in the assay with HOP-92 NSCLC, 65.3% (inactive). The growth in the assay on NCI-H522 lung was 77.1% (inactive); in the assay with A549/ATCC NSCLC, 61.9% (inactive); in the assay on 786-0 renal, 40.8% (inactive); in the assay on COLO 205 colon, 10.1% (inactive); in the assay on DU-145 prostate it was 81.9% (inactive); with K-562 leukemia, 10.6% (inactive). The growth in the assay with MALME-3M melanoma was 49.2% (inactive); in the assay with MDA-MB-231 breast, 60.7% (inactive); in the assay with RXF 393 renal, 23.3% (inactive); in the assay on SF-268 CNS, 73.8% (inactive); in the assay with SF-295 CNS it was 78% (inactive); in the assay on SF-539 CNS, 62% (inactive). For the same compound, in the assay with UACC-257 melanoma, the growth is 75.4% (inactive).

Take `Cn1ccnc1C(=O)/C=C/c1ccc(C(=O)Nc2ccc(NC(=O)CCNC(=O)c3csc(Br)n3)cc2)cc1`: the growth was 43.5% (inactive) with NCI-H23 lung; 84.5% (inactive) in the assay with NCI-H226 lung; 66.2% (inactive) in the assay with NCI-H322M lung; 62.6% (inactive) in the assay with HOP-62 NSCLC; 46.2% (inactive) in the assay on NCI-H460 lung; 103% (inactive) with HOP-92 NSCLC. Further, the growth in the assay on NCI-H522 lung is 29% (inactive); with A549/ATCC NSCLC, 64.5% (inactive); with 786-0 renal, 66.3% (inactive); in the assay on COLO 205 colon it was 85.7% (inactive); in the assay with DU-145 prostate it was 11.9% (inactive); in the assay with K-562 leukemia, 16% (inactive). The growth with MALME-3M melanoma is 102% (inactive); in the assay on MDA-MB-231 breast, 72.9% (inactive); with RXF 393 renal, 68.2% (inactive); in the assay on SF-268 CNS, 62.2% (inactive); in the assay on SF-295 CNS, 81.3% (inactive); in the assay with SF-539 CNS, 7.51% (active). In the assay with UACC-257 melanoma, the growth was 88.6% (inactive).

In the case of `COc1ccc(/C=N/Nc2nc(N/N=C/c3ccc(OC)cc3O)nc(N3CCOCC3)n2)c(O)c1`, the growth in the assay with NCI-H23 lung was 86.3% (inactive); in the assay on NCI-H226 lung it was 69.4% (inactive); in the assay on NCI-H322M lung, 59.7% (inactive); with HOP-62 NSCLC, 64.8% (inactive); in the assay on NCI-H460 lung, 23.5% (inactive); in the assay with HOP-92 NSCLC, 88.6% (inactive). Further, the growth in the assay on NCI-H522 lung is 80.9% (inactive); in the assay on A549/ATCC NSCLC, 53% (inactive); in the assay on 786-0 renal it was 14.7% (inactive); with COLO 205 colon it was 63.5% (inactive); in the assay with DU-145 prostate, 57.8% (inactive); in the assay on K-562 leukemia, 28% (inactive). The growth in the assay with MALME-3M melanoma was 67.6% (inactive); in the assay on MDA-MB-231 breast, 70.3% (inactive); in the assay on RXF 393 renal it was -16.2% (active); in the assay on SF-268 CNS, 53.8% (inactive); in the assay on SF-295 CNS, 31.3% (inactive); with SF-539 CNS it was 47.3% (inactive). Further, the growth in the assay on UACC-257 melanoma is 55.8% (inactive).

As for `NC(=O)C(=Cc1ccc(Cl)cc1)C(N)=O`, the growth is 74.5% (inactive) in the assay on NCI-H23 lung; 65.3% (inactive) with NCI-H226 lung; 79.6% (inactive) in the assay with NCI-H322M lung; 95.9% (inactive) with HOP-62 NSCLC; 89% (inactive) in the assay on NCI-H460 lung; 34.8% (inactive) with HOP-92 NSCLC. For the same compound, the growth in the assay with NCI-H522 lung was 46.5% (inactive); in the assay on A549/ATCC NSCLC, 74.5% (inactive); in the assay on 786-0 renal, 70.7% (inactive); in the assay with COLO 205 colon it was 81.3% (inactive); in the assay with DU-145 prostate it was 39.7% (inactive); in the assay on K-562 leukemia it was 31.8% (inactive). Further, the growth with MALME-3M melanoma is 82% (inactive); in the assay with MDA-MB-231 breast it was 80.3% (inactive); in the assay on RXF 393 renal, 62.9% (inactive); in the assay with SF-268 CNS it was 84.8% (inactive); in the assay on SF-295 CNS it was 71.9% (inactive); in the assay on SF-539 CNS, 55.6% (inactive). Also, the growth in the assay on UACC-257 melanoma is 68.3% (inactive).

On to `COCCC[C@H]1O[C@@](O)([C@H](C)[C@@H]2CC(OC)C(O)/C=C(C)/C=C(C)/C=C(\C)C(OC3O[C@@H](C)[C@H](O)C(O)[C@@H]3O)C(C)/C=C(C)/C=C(OC)/C=C(\C)C(=O)O2)C(OC)C(O)[C@]1(C)O[C@H]1C[C@@H](O)[C@H](O[C@H]2C[C@](C)(O)[C@H](O)C(C)O2)C(C)O1` (some centres not stated), for which the growth in the assay with NCI-H23 lung was 41.2% (inactive); in the assay with NCI-H226 lung, 38.2% (inactive); with NCI-H322M lung it was 97.4% (inactive); in the assay on HOP-62 NSCLC, 68.9% (inactive); with NCI-H460 lung, 52.1% (inactive); in the assay with HOP-92 NSCLC, 88.2% (inactive). Also, the growth was 34.2% (inactive) with NCI-H522 lung; 40% (inactive) in the assay on A549/ATCC NSCLC; 73.1% (inactive) in the assay with 786-0 renal; 40.4% (inactive) in the assay on COLO 205 colon; 48.5% (inactive) with DU-145 prostate; 21.2% (inactive) in the assay on K-562 leukemia. The growth is 51.1% (inactive) in the assay on MALME-3M melanoma; 84.1% (inactive) in the assay on MDA-MB-231 breast; 47.6% (inactive) in the assay with RXF 393 renal; 73% (inactive) with SF-268 CNS; 24.8% (inactive) in the assay on SF-295 CNS; 79.2% (inactive) in the assay on SF-539 CNS. For the same compound, the growth in the assay on UACC-257 melanoma is 3.39% (active).

Take `CCC(CC)n1c(=O)c(SC2=NC3C(NN2)N(CC)C(=O)N3CC)c(C(=O)O)c2ccccc21` (configuration not stated): the growth in the assay on NCI-H23 lung is 11.7% (inactive); in the assay with NCI-H226 lung it was 36.1% (inactive); with NCI-H322M lung, 54.7% (inactive); in the assay with HOP-62 NSCLC, 33.6% (inactive); in the assay on NCI-H460 lung, 3.21% (active); in the assay with HOP-92 NSCLC it was 21.7% (inactive). The growth was -45% (active) in the assay with NCI-H522 lung; 36.5% (inactive) with A549/ATCC NSCLC; 27.9% (inactive) with 786-0 renal; -53.4% (active) with COLO 205 colon; 16.2% (inactive) with DU-145 prostate; 11.1% (inactive) in the assay on K-562 leukemia. Also, the growth in the assay on MALME-3M melanoma was 68.1% (inactive); in the assay on MDA-MB-231 breast, 19.1% (inactive); in the assay on RXF 393 renal, 13.4% (inactive); with SF-268 CNS, 52.4% (inactive); with SF-295 CNS it was 22.3% (inactive); in the assay on SF-539 CNS, 3.93% (active). In addition, the growth with UACC-257 melanoma was 59.9% (inactive).
